FBW7 act = human FBW7 E3 ligase activation, primary screen. Q969H0. 650,000 compounds, 0.13% hits. AlphaScreen FBW7–phospho-cyclin E peptide binding, activator screen. normalized activity (activation), % at 26.1 µM; in the data active means normalized activity above about 1.9%;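 further: purified mutant Fbw7 with reduced substrate affinity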
GPR151 activ = human GPR151 activation; 650,000 compounds, 1% hits; activation, % at 11.2 µM; Q8TDV0; PathHunter beta-arrestin GPR151 cells, luminescence; AID 1508602; in the data active means activation above about 4.9%;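 further: 0% = median of compound wells and 100% = cells with positive control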
Target sequence (Q8TDV0 whole entry, looked up): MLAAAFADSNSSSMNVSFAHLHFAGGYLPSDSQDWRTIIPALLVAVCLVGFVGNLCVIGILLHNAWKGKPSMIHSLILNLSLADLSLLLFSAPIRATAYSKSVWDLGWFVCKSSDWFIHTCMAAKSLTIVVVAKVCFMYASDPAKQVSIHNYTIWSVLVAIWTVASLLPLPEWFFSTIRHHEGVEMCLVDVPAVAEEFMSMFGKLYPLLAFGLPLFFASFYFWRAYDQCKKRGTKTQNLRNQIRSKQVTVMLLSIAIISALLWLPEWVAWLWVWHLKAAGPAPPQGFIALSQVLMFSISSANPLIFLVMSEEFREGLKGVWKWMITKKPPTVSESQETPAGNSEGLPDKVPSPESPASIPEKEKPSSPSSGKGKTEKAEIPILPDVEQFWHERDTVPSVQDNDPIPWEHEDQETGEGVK
MITF primary = human MITF inhibition, primary screen; AID 1259374; 650,000 compounds, 0.91% hits; inhibition, % at 2.6 µM; O75030; AlphaScreen MITF homodimerization, bead proximity signal; in the data active means inhibition above about 50%;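 further: 0% = vehicle wells with protein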
TEAD-YAP inh = TEAD-YAP interaction inhibition. HEK-TIYL cells, TEAD-Gal4/YAP UAS-luciferase luminescence. inhibition, % at 9.12 µM. 640,000 compounds, 1.4% hits. AID 1259422; in the data active means inhibition above about 32%;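 further: 0% = median of test compound wells and 100% = reference inhibitor wells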
MITF confirm = confirmation of human MITF inhibitors; shares compounds with MITF primary; AlphaScreen MITF homodimerization, biotin/His-MITF beads; inhibition, % at 2.6 µM; 4,700 compounds, 16% hits; AID 1259372;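 active means inhibition above a cutoff derived from the DMSO control wells, cut at about 28% in these data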;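 further: 0% = MITF dimer wells with DMSO only; inhibitors lower the bead chemiluminescence by keeping MITF from dimerizing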
AlphaScreen DR = counter-screen: compounds optically interfering with AlphaScreen; shares compounds with MITF primary; AlphaScreen optical interference counterscreen, cell-free; IC50, µM; 480 compounds, 6% hits; call rule not given here
AlphaScreen intf2 = counter-screen: compounds optically interfering with AlphaScreen. shares compounds with MITF primary. inhibition, % at 2.6 µM. LysRS AlphaScreen counterscreen, signal interference, triplicate. 4,700 compounds, 7.6% hits;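 active means inhibition above a cutoff derived from the DMSO control wells, cut at about 30% in these data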
Starred values were filed as active, the others as inactive; / = no result given. Compounds with a hit are over-represented: about 3.5% of the library has one in this group of screens.

SMILES	FBW7 act	GPR151 activ	MITF primary	TEAD-YAP inh	MITF confirm	AlphaScreen intf2	others
O=C(Cn1ncn2cccc2c1=O)N1CCc2ccccc2C1	0	0	66*	7	67*	9	AlphaScreen DR=>6.5
c1ccc(-c2ccccc2OCCCN2CCOCC2)cc1	0	-1	91*	3	20	20
O=C(c1cccnc1)N1CCN(C2CCCC2)CC1	0	0	64*	-2	1	8
CCCNc1ccc2ncc(-c3cccc(O)c3)n2n1	0	-1	-15	0	/	/
CC(C)n1cnc2c(Nc3ccccc3)nc(-c3ccc(C(=O)N4CCN(C)CC4)cc3)nc21	0	-1	-4	14	/	/
CN1C(=O)/C(=C/c2ccccc2O)NC1=S	1	-1	1	16	/	/
COC(=O)CCc1cc2c(C)cc(=O)oc2cc1OCc1ccc(C)cc1	0	0	78*	-9	38*	-72	AlphaScreen DR=>6.5
CC1CCCC(C)N1C(=O)c1cc2n(n1)C(C(F)(F)F)CC(c1ccc(Cl)c(Cl)c1)N2 (stereo not given)	0	-1	59*	-3	-10	-7
O=C(c1ccccc1)c1ccc(OCCN2CCOCC2)cc1	0	0	83*	-14	2	4
COCCCNC(=O)/C(C#N)=C/c1ccc(-c2ccc(C(=O)O)c(Cl)c2)o1	0	2	63*	2	67*	-4	AlphaScreen DR=>6.5
Cc1ccc(NC(=O)COc2cccc(C=O)c2)cc1	0	4	5	-66	/	/
COc1cccc(C=O)c1OCCCCN1CCN(C)CC1	0	1	66*	8	-2	1
Cn1c(COc2ccccc2)c(C#N)c2ccccc21	0	-1	0	-41	/	/
CCN(CC(=O)Nc1ccccc1OC)CC(=O)Nc1ccccc1-c1ccccc1	-1	0	82*	44*	20	29
CCOc1cc(CN2CCc3c(nc(N4CCC(C)CC4)[nH]c3=O)C2)ccc1OC	0	0	-6	-6	/	/
CN(C)CCCN(CCCN(C)C)CC(c1ccccc1)c1ccccc1	1	0	55*	9	-4	0
COC(=O)C1=C(C)NC(C)=C(C(=O)OC)C1c1cn(-c2ccccc2)nc1-c1ccc(C)cc1	1	0	45	-9	/	/
COc1ccc2c(c1)c(CC(=O)Nc1ncccc1C)c(C)n2C(=O)c1ccc(Cl)cc1	0	0	16	6	/	/
O=C(c1ccncc1)N1CCN(Cc2cccc(Cl)c2)CC1	0	-1	73*	-1	9	17
N#Cc1c(C(F)(F)F)nc(=O)n2c1sc1ccccc12	0	0	5	12	/	/
N#Cc1ccc(OCC(O)CNCCCN2CCCC2=O)cc1 (stereo not given)	0	-1	51*	-3	-4	7
CC(=O)Nc1ccc(-c2csc(Nc3ccc([N+](=O)[O-])cc3)n2)cc1	0	-1	-1	1	/	/
CC(C)NC(=O)CN1C(=O)COc2ccc(S(=O)(=O)N3CCOCC3)cc21	0	0	-15	3	/	/
CCn1c(=O)c([N+](=O)[O-])c(NCCCN2CCOCC2)c2ccccc21	0	-1	3	0	/	/
O=[N+]([O-])c1cc2c(cc1CNCCCN1CCOCC1)OCO2	0	1	59*	2	-5	-5
SMILES	FBW7 act	GPR151 activ	MITF primary	TEAD-YAP inh	MITF confirm	AlphaScreen intf2	others
c1ccc(CN2CCN(C3CCCC3)CC2)cc1	0	0	75*	15	-5	-10
N#Cc1cc2cc3c(cc2nc1SCC(=O)Nc1ccc(F)cc1)OCO3	0	2	3	-4	/	/
CC1CCCC(NC(=O)C2N(C(C)c3ccccc3)C(=O)C3C(C(=O)Nc4cccc(Cl)c4)C4C=CC32O4)C1C (stereo not given)	0	1	-2	-5	/	/
N#Cc1c(N2CCCCC2)nc(-c2ccco2)c2c1CCCC2	0	0	16	14	/	/
NC(=O)c1cc(NC(=O)COC(=O)COc2cccc(C(F)(F)F)c2)cc(C(N)=O)c1	0	1	53*	1	48*	3	AlphaScreen DR=>6.5
c1ccc2c(NC3CCCC3)nc(N3CCNCC3)nc2c1	0	2	2	-5	/	/

High-throughput results (PubChem BioAssay)
